Source: PubChem BioAssay AID1159580 (chemical genetic matrix, 2015)
Hit rate of the full screen: of about 5,500 compounds, about 2,000 (36%) were called active. About 18% were inconclusive and are not listed. Cut-off read from the data, not from the text of the source: active = normalized growth mostly below about 0.91 (no sharp cut-off); inconclusive = no clear call, values can overlap the other calls; inactive = mostly above about 0.92. This is one part of the list.

Experiment: chemical genetic growth profiling, strain panel (AID 1159580);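 note: tested at 20 µM; growth read once vehicle control cultures reached saturation at 30 °C; 1 = growth at the plate median or of vehicle wells; lower values mean less growth of the strain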
Conditions: growth OD

Measured: normalized growth

Cc1ccc(S(=O)(=O)NC(=O)NN2CC3CCCC3C2)cc1 (stereo not drawn)
inactive: S. cerevisiae deletion strains, locus YJR043C, strain POL32, active compounds read low 0.991 | S. cerevisiae deletion strains, locus YJR066W, strain TOR1, active compounds read low 0.904 | S. cerevisiae deletion strains, locus YKL009W, strain mrt4, active compounds read low 1.02 | S. cerevisiae deletion strains, locus YKL068W, active compounds read low 1.01 | S. cerevisiae deletion strains, locus YKL085W, strain MDH1 (second series), active compounds read low 1.04 | S. cerevisiae deletion strains, locus YKL085W, strain MDH1, active compounds read low 1.04 | S. cerevisiae deletion strains, locus YKL160W, strain elf1, active compounds read low 0.98 | S. cerevisiae deletion strains, locus YKL190W, strain CNB1, active compounds read low 1.01 | S. cerevisiae deletion strains, locus YKR001C, strain vps1, active compounds read low 1.01 | S. cerevisiae deletion strains, locus YKR026C, strain gcn3, active compounds read low 0.978 | S. cerevisiae deletion strains, locus YKR091W, strain srl3, active compounds read low 0.974 | S. cerevisiae deletion strains, locus YLL001W, strain dnm1, active compounds read low 0.953 | S. cerevisiae deletion strains, locus YLL026W, active compounds read low 0.974 | S. cerevisiae deletion strains, locus YLL041C, strain sdh2, active compounds read low 0.982 | S. cerevisiae deletion strains, locus YLR027C, strain aat2, active compounds read low 0.976 | S. cerevisiae deletion strains, locus YLR039C, strain RIC1, active compounds read low 0.943 | S. cerevisiae deletion strains, locus YLR058C, strain SHM2, active compounds read low 1.01 | S. cerevisiae deletion strains, locus YLR102C, strain apc9, active compounds read low 1.01 | S. cerevisiae deletion strains, locus YLR113W, strain HOG1, active compounds read low 0.974 | S. cerevisiae deletion strains, locus YLR221C, strain rsa3, active compounds read low 0.976 | S. cerevisiae deletion strains, locus YLR258W, strain gsy2, active compounds read low 0.99 | S. cerevisiae deletion strains, locus YLR262C, strain YPT6 (second series), active compounds read low 0.927 | S. cerevisiae deletion strains, locus YLR262C, strain YPT6, active compounds read low 0.967 | S. cerevisiae deletion strains, locus YLR268W, strain sec22, active compounds read low 0.999 | S. cerevisiae deletion strains, locus YLR320W, strain mms22, active compounds read low 0.983 | S. cerevisiae deletion strains, locus YLR330W, strain CHS5, active compounds read low 1 | S. cerevisiae deletion strains, locus YLR342W, strain FKS1 (second series), active compounds read low 0.992 | S. cerevisiae deletion strains, locus YLR342W, strain FKS1, active compounds read low 0.996 | S. cerevisiae deletion strains, locus YLR357W, strain rsc2, active compounds read low 0.989 | S. cerevisiae deletion strains, locus YLR370C, strain arc18, active compounds read low 0.953 | S. cerevisiae deletion strains, locus YLR371W, strain rom2, active compounds read low 1.01 | S. cerevisiae deletion strains, locus YLR384C, strain iki3, active compounds read low 0.993 | S. cerevisiae deletion strains, locus YLR418C, strain cdc73, active compounds read low 1.02 | S. cerevisiae deletion strains, locus YML016C, strain PPZ1, active compounds read low 0.996 | S. cerevisiae deletion strains, locus YML032C, strain rad52, active compounds read low 1.01 | S. cerevisiae deletion strains, locus YML120C, strain ndi1, active compounds read low 1.01 | S. cerevisiae deletion strains, locus YML124C, strain tub3, active compounds read low 1.01 | S. cerevisiae deletion strains, locus YMR058W, strain fet3, active compounds read low 0.958 | S. cerevisiae deletion strains, locus YMR078C, strain ctf18, active compounds read low 1.02 | S. cerevisiae deletion strains, locus YMR125W, strain sto1, active compounds read low 0.966 | S. cerevisiae deletion strains, locus YMR129W, active compounds read low 0.97 | S. cerevisiae deletion strains, locus YMR205C, strain PFK2, active compounds read low 0.991 | S. cerevisiae deletion strains, locus YMR223W, strain ubp8, active compounds read low 1.03 | S. cerevisiae deletion strains, locus YMR231W, strain pep5, active compounds read low 0.989 | S. cerevisiae deletion strains, locus YMR263W, strain SAP30, active compounds read low 1.02 | S. cerevisiae deletion strains, locus YMR307W, strain GAS1, active compounds read low 1.04 | S. cerevisiae deletion strains, locus YNL067W, strain RPL9B, active compounds read low 1.03 | S. cerevisiae deletion strains, locus YNL071W, strain lat1, active compounds read low 0.974 | S. cerevisiae deletion strains, locus YNL153C, strain GIM3, active compounds read low 1 | S. cerevisiae deletion strains, locus YNL183C, strain NPR1, active compounds read low 0.92 | S. cerevisiae deletion strains, locus YNL209W, strain ssb2, active compounds read low 0.977 | S. cerevisiae deletion strains, locus YNL233W, strain BNI4, active compounds read low 1.01 | S. cerevisiae deletion strains, locus YNL248C, strain rpa49, active compounds read low 0.982 | S. cerevisiae deletion strains, locus YNL250W, strain rad50, active compounds read low 1.03 | S. cerevisiae deletion strains, locus YNL271C, strain bni1, active compounds read low 1.01 | S. cerevisiae deletion strains, locus YNL298W, strain CLA4, active compounds read low 1.04 | S. cerevisiae deletion strains, locus YNL307C, strain MCK1, active compounds read low 1.02 | S. cerevisiae deletion strains, locus YNL322C, strain KRE1 (second series), active compounds read low 0.978 | S. cerevisiae deletion strains, locus YNR049C, strain mso1, active compounds read low 0.961 | S. cerevisiae deletion strains, locus YNR052C, strain pop2, active compounds read low 1.01 | S. cerevisiae deletion strains, locus YOL012C, strain htz1 0.86 | S. cerevisiae deletion strains, locus YOL147C, strain pex11, active compounds read low 1.02 | S. cerevisiae deletion strains, locus YOR001W, strain rrp6, active compounds read low 0.99 | S. cerevisiae deletion strains, locus YOR061W, strain CKA2, active compounds read low 0.996 | S. cerevisiae deletion strains, locus YOR069W, strain VPS5, active compounds read low 1.01 | S. cerevisiae deletion strains, locus YOR070C, strain gyp1, active compounds read low 0.985 | S. cerevisiae deletion strains, locus YOR080W, strain dia2, active compounds read low 0.97 | S. cerevisiae deletion strains, locus YOR083W, strain WHI5, active compounds read low 0.982 | S. cerevisiae deletion strains, locus YOR106W, strain vam3, active compounds read low 0.968 | S. cerevisiae deletion strains, locus YOR136W, strain idh2, active compounds read low 1.01 | S. cerevisiae deletion strains, locus YOR144C, strain elg1, active compounds read low 1.01 | S. cerevisiae deletion strains, locus YOR184W, strain ser1, active compounds read low 1 | S. cerevisiae deletion strains, locus YOR231W, strain MKK1, active compounds read low 0.971 | S. cerevisiae deletion strains, locus YOR265W, strain rbl2, active compounds read low 0.967 | S. cerevisiae deletion strains, locus YOR270C, strain vph1, active compounds read low 1.03 | S. cerevisiae deletion strains, locus YOR290C, strain snf2, active compounds read low 0.939 | S. cerevisiae deletion strains, locus YOR316C, strain cot1, active compounds read low 1.01 | S. cerevisiae deletion strains, locus YPL051W, strain arl3, active compounds read low 0.959 | S. cerevisiae deletion strains, locus YPL078C, strain atp4, active compounds read low 0.978 | S. cerevisiae deletion strains, locus YPL106C, strain sse1, active compounds read low 1 | S. cerevisiae deletion strains, locus YPL240C, strain hsp82, active compounds read low 0.985 | S. cerevisiae deletion strains, locus YPL256C, strain CLN2, active compounds read low 0.965 | S. cerevisiae deletion strains, locus YPR119W, strain clb2, active compounds read low 1.01 | S. cerevisiae deletion strains, locus YPR141C, strain kar3, active compounds read low 1.03 | S. cerevisiae deletion strains, locus YPR163C, strain tif3, active compounds read low 1.02 | S. cerevisiae deletion strains, locus YPR167C, strain met16, active compounds read low 1.02 | S. cerevisiae deletion strains, strain wtn01, active compounds read low 1 | S. cerevisiae strains, strain wild type, active compounds read low 0.997
